Experimental data reported in PubChem BioAssay (Tox21).
Calls of active or inactive are those of the source. Calls follow the shape of the dose curve; as a rule, active = well fitted inhibition curve with a large enough effect in the repeat runs (not every such curve was filed as active); inconclusive = weak or mixed curves; inactive = flat fitted curve, though single readings scatter.

molecular target: Thyrotropin-releasing hormone receptor (Homo sapiens) (UniProt P34981); experiment: qHTS assay to identify small molecule antagonists of the thyrotropin-releasing hormone receptor (TRHR) signaling pathway (AID 1346877); details: TRHR-HEK293, TRH-induced calcium fluorescence, antagonist mode; series mostly up to 51.3 µM
Description: National Center for Advancing Translational Sciences [NCATS]
NIH Chemical Genomics Center [NCGC]
U.S. Environmental Protection Agency [EPA]
National Institutes of Environmental Health Sciences [NIEHS]
National Toxicology Program [NTP]
U.S. Food and Drug Administration [FDA]
Thyrotropin-releasing hormone (TRH) receptor (TRHR) is a G-protein-coupled receptor which binds the tripeptide thyrotropin releasing hormone. TRHR is found in the brain and, when bound by TRH, acts (through phospholipase C) to increase intracellular inositol trisphosphate. It plays a crucial role in the anterior pituitary where it controls the synthesis and secretion of thyroid stimulating hormone and prolactin. The TRHR-Hek293 assay is a cell-based assay, and it has the potential to screen G protein-coupled receptors. A compound/drug can either activate (agonist) or suppress (antagonist) GPCRs that can be monitored by levels of intracellular calcium. In this assay, the Tox21 10K compound library was screened to identify potential TRHR antagonists.
Tox21 Assay Protocol Summary:
The TRHR-Hek293 cells were dispensed at 1500cells/4uL/well in 1536-well black-clear bottom plates using a Multidrop dispenser. After the assay plates were incubated at a 37 C/5% CO2 incubator for 18 hours, 4 uL of Dye-Loading Solution was added to each well. The plates were incubated at 37 C for 2 hours. For agonist mode, 23 nL of compounds dissolved in DMSO, positive controls or DMSO only was transferred to the assay plate by a pin tool. The fluorescence intensity in the plates was measured using FDSS 7000EX kinetic plate reader for 3 min at 1 sec intervals. For antagonist mode, 23 nL of compounds dissolved in DMSO, positive controls or DMSO only was transferred to the assay plate by a pin tool. After 5 min incubation at room temperature, 1 uL of TRH was added on the top of the cell/compound mixtures to achieve a final agonist concentration of 1 nM. The fluorescence intensity in the plates was measured using FDSS 7000EX kinetic plate reader for 3 min at 1 sec intervals. Each test compound was measured at 15 concentrations and in triplicates.
% is scaled to controls: 0 for no effect and ±100 for the full control effect.

Chain of Thyrotropin-releasing hormone receptor (Homo sapiens) (P34981 whole entry, looked up): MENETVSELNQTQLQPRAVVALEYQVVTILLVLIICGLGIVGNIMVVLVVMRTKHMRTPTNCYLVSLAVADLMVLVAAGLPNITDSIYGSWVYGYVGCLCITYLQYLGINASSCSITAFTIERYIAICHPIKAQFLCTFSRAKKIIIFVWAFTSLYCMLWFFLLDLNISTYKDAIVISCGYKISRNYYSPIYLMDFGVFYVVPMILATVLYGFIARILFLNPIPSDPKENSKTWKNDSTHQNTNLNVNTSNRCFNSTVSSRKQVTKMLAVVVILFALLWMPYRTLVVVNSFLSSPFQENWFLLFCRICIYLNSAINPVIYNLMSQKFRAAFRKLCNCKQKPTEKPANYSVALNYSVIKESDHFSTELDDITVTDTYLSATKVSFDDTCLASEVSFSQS

Row | Compound | outcome | activity, negative = inhibition
1 | COCCOC | inactive | –
2 | O=C(O)c1ccccc1NCCc1ccccc1 | inactive | –
3 | CCCCCCCCCCOS(=O)(=O)O | inactive | –
4 | Cc1occc1C(=O)Nc1ccc(C(=O)N2CCC(F)(F)/C(=C\C(=O)N3CCC(N4CCCCC4)CC3)c3ccccc32)cc1 | inactive | –
5 | COc1cc2ncnc(Nc3ccc(F)c(Cl)c3)c2cc1OCCCN1CCOCC1 | inactive | –
6 | Nc1ccc(C(=O)OCCCOC(=O)c2ccc(N)cc2)cc1 | inactive | –
7 | CC(Cl)C(Cl)Cl (stereo not given) | inactive | –
8 | Nc1nccs1 | inactive | –
9 | CN(C)CCOC1=Cc2ccccc2Sc2ccc(Cl)cc21 | inactive | –
10 | COc1cc2[nH]c(=O)[nH]c(=O)c2cc1OC | inactive | –
11 | CNCCCC1c2ccccc2C=Cc2ccccc21 | inactive | –
12 | CCOC(=O)CC(=O)C(=O)OCC | inactive | –
13 | COC(OC)(C(=O)c1ccccc1)c1ccccc1 | inactive | –
14 | Oc1ccc(Nc2ccccc2)cc1 | inactive | –
15 | CC(C)=CC=O | inactive | –
16 | O=C(OCCOCCO)c1ccccc1Nc1cccc(C(F)(F)F)c1 | inactive | –
17 | C=CC(C)(O)CCCC(C)CCCC(C)CCCC(C)C (stereo not given) | inactive | –
18 | CCC1(C)CC(=O)NC1=O (stereo not given) | inactive | –
19 | CCOC(=O)N1CCC(n2c(=O)[nH]c3cc(Cl)ccc32)CC1 | inactive | –
20 | CC1=C(/C=C/C(C)=C\C=C\C(C)=C\C(=O)O)C(C)(C)CCC1 | inactive | –

Row | Compound | outcome | activity, negative = inhibition
21 | C=CC(=O)NCOCC(C)C | inactive | –
22 | CNC(=S)NC | inactive | –
23 | CCC(C(=O)OCCOCCN(CC)CC)c1ccccc1 (stereo not given) | inactive | –
24 | CCCCN(CCCC)C(=S)SSC(=S)N(CCCC)CCCC | inactive | –
25 | CC1CC(=O)NN=C1c1ccc(NCC(C)(C)NCC(O)COc2cc(Cl)ccc2C#N)cc1 (stereo not given) | inactive | –
26 | c1ccc(COCc2ccccc2)cc1 | inactive | –
27 | Fc1c(F)c(F)c(Br)c(F)c1F | inactive | –
28 | CC(C)(CCl)c1ccccc1 | inactive | –
29 | CCOC(=O)/C=C/C(=O)O | inactive | –
30 | C/C=C/C=C/CCCCCCCO | inactive | –
31 | COc1cc2c(cc1OC)-c1cc(=Nc3c(C)cc(C)cc3C)n(C)c(=O)n1CC2 | inactive | –
32 | CCCCCCCC/C=C\CCCCCCCC(=O)OC(CO)CO | inactive | –
33 | COc1ccc(C(=O)c2cccc(O)c2)c(OC)c1 | inactive | –
34 | Cc1ccc(S(=O)(=O)NC2CCCCC2)cc1 | inactive | –
35 | CC1C2CC(CC2C2CCCC(O)C2)C1(C)C (stereo not given) | inactive | –
36 | CC(N)CN (stereo not given) | inactive | –
37 | c1cc[c]([Bi]([c]2ccccc2)[c]2ccccc2)cc1 | inactive | –
38 | CCC(C)=O | inactive | –
39 | Cc1ccc(S)cc1 | inactive | –
40 | [O]=[Bi] | – | 3.48% [at 4.65 µM] (inactive)
